Measured values from the supplement of paper PMC4840960.
Counter-ions that a name gives are not always drawn. ± gives the standard deviation of the averaged measurements.

Experiments:
[1] = test system: E18 rat cortical neuron-glia co-culture; experiment: fiber score / MBP score (myelination specific beyond OL differentiation) (ratio); higher = more myelination-specific MBP alignment; conditions: treatment time: 8 days (DIV5-DIV13)
Outline: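 Papain-dissociated primary E18 rat cortical co-cultures, plated at 20,000 cells/well on poly-d-lysine/laminin 96-well plates, were exposed to library compounds at 1 or 5 µM in myelination medium between DIV5 and DIV13. Following fixation in 4 % paraformaldehyde, cultures were stained for MBP, Olig2 and DAPI, and four 10X fields per well were analysed in duplicate wells. Values are the ratio of fiber score (continuous MBP fiber length per Olig2+ nucleus) to MBP score (thresholded MBP area × intensity per Olig2+ nucleus).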

[2] = test system: E18 rat cortical neuron-glia co-culture; experiment: myelination (MBP fiber length per Olig2+ nucleus), % of 1 µM DAPT response (DMSO = 0) (% of DAPT); higher = more myelination, active = 50 or more; conditions: treatment time: 8 days (DIV5-DIV13)
Outline: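 Myelination, expressed as continuous straight MBP fiber length per Olig2+ nucleus, was normalised to 0.1 % DMSO as 0 and a 1 µM positive control as 100. The cultures were primary E18 rat cortical co-cultures dissociated with papain and plated at 20,000 cells/well on poly-d-lysine/laminin-coated 96-well plates. They received library compounds at 1 or 5 µM in myelination medium between DIV5 and DIV13. Analysis covered four 10X fields per well in duplicate wells after 4 % paraformaldehyde fixation and immunostaining for MBP and Olig2 with DAPI.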

| SMILES | fiber score / MBP score ([1]; 1 µM) | fiber score / MBP score ([1]; 5 µM) | myelination ([2]; 1 µM) | myelination ([2]; 5 µM) |
| --- | --- | --- | --- | --- |
| O=C1CN(/N=C/c2ccc(-c3ccc([N+](=O)[O-])cc3)o2)C(=O)N1 [Dantrolene sodium salt dihydrate] | 0.33 | 0.372 | -11.8 (inactive) | -14.2 (inactive) |
| Nc1nnc(-c2cccc(Cl)c2Cl)c(N)n1 [Lamotrigine] | 0.703 | 0.746 | -23.5 (inactive) | -15.5 (inactive) |
| O=C(O)c1cc(-c2ccc(F)cc2F)ccc1O [Diflunisal] | 0.772 | 1.08 | -4.48 (inactive) | 6.86 (inactive) |
| CNC(=C[N+](=O)[O-])NCCSCc1csc(CN(C)C)n1 [Nizatidine] | 0.895 | 0.816 | -8.02 (inactive) | -29.5 (inactive) |
| NC[C@H]1CC[C@H](C(=O)Oc2ccc(CCC(=O)O)cc2)CC1 [Cetraxate] | 1.07 | 0.791 | 4.64 (inactive) | -18.2 (inactive) |
| CCc1nc(N)nc(N)c1-c1ccc(Cl)cc1 [Pyrimethamine] | 1.86 | 2.19 | 398 (active) | 655 (active) |
| CN1CCN(C2=Nc3ccccc3Oc3ccc(Cl)cc32)CC1 [Loxapine] | 0.561 | 0.903 | -14.9 (inactive) | 4.82 (inactive) |
| CC(C)/N=c1\cc2n(-c3ccc(Cl)cc3)c3ccccc3nc-2cc1Nc1ccc(Cl)cc1 [Clofazimine] | 0.742 | 0.962 | -9.19 (inactive) | -8.06 (inactive) |
| CC(=O)OCC(=O)NCCCOc1cccc(CN2CCCCC2)c1 [Roxatidine acetate] | 0.727 | 0.706 | -10.7 (inactive) | -14.2 (inactive) |
| NC(=O)N1c2ccccc2C=Cc2ccccc21 [Carbamazepine] | 0.735 | 0.902 | 2.28 (inactive) | 2.05 (inactive) |
| CC(C)C(=O)Nc1ccc([N+](=O)[O-])c(C(F)(F)F)c1 [Flutamide] | 0.826 | 0.938 | -7.82 (inactive) | 5.48 (inactive) |
| C#C[C@]1(O)CC[C@H]2[C@@H]3[C@H](C)CC4=C(CCC(=O)C4)[C@H]3CC[C@@]21C [Tibolone] | 0.647 | 0.773 | -17.1 (inactive) | -13.2 (inactive) |
| CC(=O)O[C@@]12CO[C@@H]1C[C@H](O)[C@@]1(C)C(=O)[C@H](O)C3=C(C)[C@@H](OC(=O)[C@H](O)[C@@H](NC(=O)OC(C)(C)C)c4ccccc4)C[C@@](O)([C@@H](OC(=O)c4ccccc4)[C@H]21)C3(C)C [Docetaxel] | 1.59 | 1.62 | 263 (active) | 257 (active) |
| O=C(CCNNC(=O)c1ccncc1)NCc1ccccc1 [Nialamide] | 0.859 | 0.524 | -5.76 (inactive) | -19 (inactive) |
| CC(C)(C)C(O)/C=C/c1ccc2c(c1)OCO2 (stereo not drawn) [Stiripentol] | 0.738 | 0.84 | -11.3 (inactive) | -6.09 (inactive) |
| COc1ccc2cc(CCC(C)=O)ccc2c1 [Nabumetone] | 0.801 | 1.17 | -8.32 (inactive) | 6.9 (inactive) |
| Cc1c(OCC(F)(F)F)ccnc1C[S+]([O-])c1nc2ccccc2[nH]1 (stereo not drawn) [Lansoprazole] | 0.767 | 1.37 | -17.3 (inactive) | 65.6 |
| CN1CC(=O)N2[C@H](c3ccc4c(c3)OCO4)c3[nH]c4ccccc4c3C[C@@H]2C1=O [Tadalafil] | 0.799 | 0.74 | -45.7 (inactive) | -34.9 (inactive) |
| CCN(Cc1ccncc1)C(=O)C(CO)c1ccccc1 (stereo not drawn) [Tropicamide] | 0.511 | 0.747 | -22.3 (inactive) | -16.2 (inactive) |
| COCCCC/C(=N\OCCN)c1ccc(C(F)(F)F)cc1 [Fluvoxamine] | 1.03 | 0.487 | -0.231 (inactive) | -9.1 (inactive) |
| CN1CCc2cc(Cl)c(O)cc2C(c2ccccc2)C1 (stereo not drawn) | 0.959 | 0.975 | -8.8 (inactive) | -9.82 (inactive) |
| Cc1ccsc1C(=CCCN1CCC[C@@H](C(=O)O)C1)c1sccc1C [Tiagabine] | 0.656 | 0.716 | -23.8 (inactive) | -16.6 (inactive) |
| CC[C@@H](CO)NCCN[C@@H](CC)CO [Ethambutol] | 0.781 | 0.753 | -5.28 (inactive) | -6.9 (inactive) |
| CN1C(C(=O)Nc2ccccn2)=C(O)c2ccccc2S1(=O)=O [Piroxicam] | 0.787 | 1.04 | -10.9 (inactive) | -8.56 (inactive) |
| COc1ccc(C(=O)NCc2ccc(OCCN(C)C)cc2)cc1OC [Itopride] | 0.63 | 0.693 | -10.9 (inactive) | -10.7 (inactive) |
| COc1cc(/C=C/c2ccc(O)cc2)cc(OC)c1 [Pterostilbene] | 0.637 | 0.668 | -13.8 (inactive) | -12.2 (inactive) |

| SMILES | fiber score / MBP score ([1]; 1 µM) | fiber score / MBP score ([1]; 5 µM) | myelination ([2]; 1 µM) | myelination ([2]; 5 µM) |
| --- | --- | --- | --- | --- |
| CC(=O)/N=c1/sc(S(N)(=O)=O)nn1C [Methazolamide] | 0.875 | 0.672 | -8.24 (inactive) | -24.1 (inactive) |
| Nc1c2c(nc3c1CCC3)CCCC2 [Amiridine] | 0.702 | 0.8 | -26.8 (inactive) | -17.6 (inactive) |
| C#C[C@]1(O)CC[C@H]2[C@@H]3CCC4=CC(=O)CC[C@@H]4[C@H]3CC[C@@]21C [Norethindrone] | 0.894 | 0.877 | -8.89 (inactive) | -10.7 (inactive) |
| CC(C)NCC(O)COc1cccc2ccccc12 (stereo not drawn) [Propranolol] | 1.55 | 0.95 | 9.85 (inactive) | 1.55 (inactive) |
| O=C1c2cccc3c2[C@H](CCC3)CN1[C@@H]1CN2CCC1CC2 [Palonosetron] | 0.728 | 0.587 | -11.1 (inactive) | -11.5 (inactive) |
| COC(=O)Nc1nc2cc(C(=O)c3ccccc3)ccc2[nH]1 [Mebendazole] | 0.624 | 0.207 | 71.4 | -22.3 (inactive) |
| COc1cc(C(=O)NS(=O)(=O)c2ccccc2C)ccc1Cc1cn(C)c2ccc(NC(=O)OC3CCCC3)cc12 [Zafirlukast] | 0.627 | 0.714 | -12.3 (inactive) | -4.26 (inactive) |
| CCn1cc(C(=O)O)c(=O)c2ccc(C)nc21 [Nalidixic Acid] | 0.966 | 0.797 | -2.25 (inactive) | -7.26 (inactive) |
| CC1=C(C(=O)O)N2C(=O)[C@@H](NC(=O)[C@H](N)c3ccccc3)[C@H]2SC1 [Cephalexin] | 0.963 | 0.986 | -2.86 (inactive) | -1.59 (inactive) |
| C#C[C@]1(O)CC[C@H]2[C@@H]3CCC4=Cc5oncc5C[C@]4(C)[C@H]3CC[C@@]21C [Danazol] | 0.577 | 0.557 | -20.4 (inactive) | -24.3 (inactive) |
| C[C@@H]1C[C@H]2[C@@H]3C[C@H](F)C4=CC(=O)C=C[C@]4(C)[C@@]3(F)[C@@H](O)C[C@]2(C)[C@@]1(O)C(=O)SCF [Fluticasone] | 0.729 | 0.694 | -47.4 (inactive) | -24.8 (inactive) |
| Cc1cccc(Nc2ccccc2C(=O)O)c1C [Mefenamic Acid] | 0.791 | 1.3 | -6.36 (inactive) | 38.7 (inactive) |
| CCCC(=O)O[C@]1(C(=O)COC(=O)CC)CC[C@H]2[C@@H]3CCC4=CC(=O)CC[C@]4(C)[C@H]3[C@@H](O)C[C@@]21C [Hydrocortisone buteprate] | 1.04 | 1.22 | 5.43 (inactive) | 12.1 (inactive) |
| COc1ccccc1N1CCN(CCCNc2cc(=O)n(C)c(=O)n2C)CC1 [Urapidil] | 0.767 | 0.799 | -28.5 (inactive) | -23.7 (inactive) |
| COC1=CC(=O)C[C@@H](C)[C@]12Oc1c(Cl)c(OC)cc(OC)c1C2=O [Griseofulvin] | 0.759 | 0.92 | -17.8 (inactive) | 21.8 (inactive) |
| CN(C)CCCC1(c2ccc(F)cc2)OCc2cc(C#N)ccc21 (stereo not drawn) [Citalopram] | 0.773 ± 0.29 | 0.571 ± 0.19 | -18.2 (inactive) | -19 (inactive) |
| CCCN[C@H]1CCc2nc(N)sc2C1 [Pramipexole] | 0.851 ± 0.02 | 0.903 ± 0.21 | -6.49 (inactive) | -14.4 (inactive) |
| COc1ccc(CC(C)NCC(O)c2ccc(O)c(NC=O)c2)cc1 (stereo not drawn) [Formoterol] | 0.702 | 0.726 | -12.6 (inactive) | -14.5 (inactive) |
| CC(C)NCC(O)COc1ccc(CC(N)=O)cc1 (stereo not drawn) [Atenolol] | 1.03 | 1.04 | 2.66 (inactive) | 7.87 (inactive) |
| O=C1N(c2ccccc2)c2ccccc2C1(Cc1ccncc1)Cc1ccncc1 [Linopirdine] | 0.779 | 0.73 | -4.06 (inactive) | -12 (inactive) |
| C#C[C@]1(O)CC[C@H]2[C@@H]3CCc4cc(OC)ccc4[C@H]3CC[C@@]21C [Mestranol] | 0.724 | 0.298 | -6.5 (inactive) | -18 (inactive) |
| COc1ccc(-c2oc3c(CC=C(C)C)c(O[C@@H]4O[C@H](CO)[C@@H](O)[C@H](O)[C@H]4O)cc(O)c3c(=O)c2O[C@@H]2O[C@@H](C)[C@H](O)[C@@H](O)[C@H]2O)cc1 [Icariin] | 0.673 | 0.958 | -14.4 (inactive) | -5.53 (inactive) |
| O=C(O)CCCc1ccccc1 [4-Phenylbutyric acid] | 1.07 | 0.747 | 10.1 (inactive) | -8.79 (inactive) |
| COCCCOc1ccnc(C[S+]([O-])c2nc3ccccc3[nH]2)c1C (stereo not drawn) [Rabeprazole] | 0.82 | 0.912 | -11.1 (inactive) | 10.6 (inactive) |
| CC(C)(C)NCC(O)COc1cccc2c1CC(O)C(O)C2 (stereo not drawn) [Nadolol] | 0.767 | 0.949 | -13.9 (inactive) | -7.81 (inactive) |
| COc1ccnc(C[S+]([O-])c2nc3cc(OC(F)F)ccc3[nH]2)c1OC (stereo not drawn) [Pantoprazole] | 0.86 | 0.933 | -9.58 (inactive) | 1.97 (inactive) |
